Where “and” joins values, the source holds several entries; their conditions need not be identical. Equal values may be shown once. Hit rate of the full screen: of about 5,500 compounds, about 2,000 (36%) were called active. About 18% were inconclusive and are not listed. Cut-off read from the data, not from the text of the source: active = normalized growth mostly below about 0.91 (no sharp cut-off); inconclusive = no clear call, values can overlap the other calls; inactive = mostly above about 0.92. Some of the results follow.
Assay: chemical genetic growth profiling, strain panel (AID 1159580);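 note: tested at 20 µM; growth read once vehicle control cultures reached saturation at 30 °C; 1 = growth at the plate median or of vehicle wells; lower values mean less growth of the strain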
Settings: S. cerevisiae deletion strains, growth OD

Measured: normalized growth

O=C(NCO)c1cccnc1
inactive: locus YAL013W, strain DEP1, active compounds read low 0.99 | locus YAL021C, strain ccr4, active compounds read low 1.02 | locus YAL026C, strain drs2, active compounds read low 1.01 | locus YAL030W, strain snc1, active compounds read low 1.01 | locus YBL061C, strain skt5, active compounds read low 1.01 | locus YBR009C, strain hhf1, active compounds read low 0.998 | locus YBR021W, strain FUR4, active compounds read low 1.04 | locus YBR023C, strain chs3, active compounds read low 1 | locus YBR171W, strain sec66, active compounds read low 1.03 | locus YBR229C, strain ROT2, active compounds read low 0.997 | locus YBR231C, strain swc5, active compounds read low 1 | locus YBR279W, strain paf1, active compounds read low 1.01 | locus YCL011C, strain gbp2, active compounds read low 1.01 | locus YCL016C, strain dcc1, active compounds read low 1.01 | locus YCL029C, strain bik1, active compounds read low 0.971 | locus YCL061C, strain MRC1, active compounds read low 0.999 | locus YCL069W, strain vba3, active compounds read low 1 | locus YCR088W, strain abp1, active compounds read low 1 | locus YDL005C, strain med2, active compounds read low 1 | locus YDL035C, strain GPR1, active compounds read low 0.985 | locus YDL040C, strain nat1, active compounds read low 1.01 | locus YDL074C, strain BRE1, active compounds read low 1 | locus YDL101C, strain DUN1, active compounds read low 0.99 | locus YDL134C, strain PPH21, active compounds read low 0.988 | locus YDL185W, strain tfp1, active compounds read low 1.01 | locus YDL192W, strain arf1, active compounds read low 0.987 | locus YDR001C, strain nth1, active compounds read low 1 | locus YDR069C, strain doa4, active compounds read low 0.999 | locus YDR101C, strain arx1, active compounds read low 0.991 | locus YDR137W, strain rgp1, active compounds read low 1.02 | locus YDR150W, strain NUM1, active compounds read low 0.98 | locus YDR159W, strain sac3, active compounds read low 1 | locus YDR162C, strain NBP2, active compounds read low 1 | locus YDR195W, strain ref2 0.993 | locus YDR297W, strain sur2, active compounds read low 1.01 | locus YDR318W, strain mcm21, active compounds read low 0.978 | locus YDR334W, strain swr1, active compounds read low 1.01 | locus YDR335W, strain msn5, active compounds read low 1.01 | locus YDR388W, active compounds read low 0.989 | locus YDR392W, strain spt3, active compounds read low 0.893 | locus YDR502C, strain sam2, active compounds read low 0.996 | locus YEL003W, strain gim4, active compounds read low 1.01 | locus YEL037C, strain rad23, active compounds read low 1.02 | locus YEL061C, strain CIN8 (second series), active compounds read low 1.01 | locus YEL061C, strain CIN8, active compounds read low 0.996 | locus YER015W, strain faa2, active compounds read low 1 | locus YER016W, strain bim1, active compounds read low 1.01 | locus YER110C, active compounds read low 0.97 | locus YER111C, strain swi4, active compounds read low 1 | locus YER155C, strain BEM2 (second series), active compounds read low 1.01 | locus YER155C, strain BEM2, active compounds read low 0.996 | locus YER167W, strain BCK2, active compounds read low 0.982 | locus YFR010W, strain ubp6, active compounds read low 1.01 | locus YGL078C, strain dbp3, active compounds read low 0.979 | locus YGL086W, strain mad1, active compounds read low 0.983 | locus YGL167C, strain pmr1, active compounds read low 1.01 | locus YGL173C, strain kem1, active compounds read low 1.01 | locus YGL227W, strain vid30, active compounds read low 1 | locus YGL240W, strain doc1, active compounds read low 0.988 | locus YGL248W, strain PDE1, active compounds read low 0.994 | locus YGL253W, strain hxk2, active compounds read low 1.01 | locus YGR078C, strain PAC10, active compounds read low 0.995 | locus YGR135W, strain pre9, active compounds read low 1.02 | locus YGR229C, strain SMI1, active compounds read low 1.01 | locus YGR252W, strain gcn5, active compounds read low 1.01 | locus YHR013C, strain ard1, active compounds read low 0.984 | locus YHR027C, strain rpn1, active compounds read low 1.01 | locus YHR030C, strain SLT2, active compounds read low 0.984 and 0.995 | locus YHR079C, strain IRE1 (second series), active compounds read low 0.989 | locus YHR079C, strain IRE1, active compounds read low 0.992 | locus YHR094C, strain hxt1, active compounds read low 0.982 | locus YHR129C, strain ARP1, active compounds read low 0.994 | locus YHR142W, strain chs7, active compounds read low 1.02 | locus YHR200W, strain rpn10, active compounds read low 0.981 | locus YIL066C, strain RNR3, active compounds read low 0.98 | locus YIL073C, strain SPO22, active compounds read low 0.894 | locus YIL125W, strain kgd1, active compounds read low 0.975 | locus YIR030C, strain dcg1, active compounds read low 0.992 | locus YJL092W, strain hpr5, active compounds read low 1.01 | locus YJL095W, strain BCK1 (second series), active compounds read low 1 | locus YJL095W, strain BCK1, active compounds read low 1.01 and 0.998 | locus YJL115W, strain asf1, active compounds read low 1 | locus YJL129C, strain trk1, active compounds read low 1.01 | locus YJL134W, strain LCB3, active compounds read low 0.988 | locus YJL154C, strain vps35, active compounds read low 1 | locus YJL164C, strain tpk1, active compounds read low 0.998 | locus YJL166W, strain qcr8, active compounds read low 1.01 | locus YJL168C, strain set2, active compounds read low 0.982 | locus YJL187C, strain SWE1 (second series), active compounds read low 0.982 | locus YJL187C, strain SWE1, active compounds read low 1 | locus YJR043C, strain POL32, active compounds read low 0.983 | locus YJR066W, strain TOR1, active compounds read low 0.906

From PubChem BioAssay AID1159580 (chemical genetic matrix, 2015)
